Source: PubChem
A selection: hits, their analogues and other compounds. The true share with any hit is near 2.8%.
PI5P4K alpha inh – qHTS for Inhibitors of phosphatidylinositol 5-phosphate 4-kinase (PI5P4K); Phosphatidylinositol 5-phosphate 4-kinase type-2 alpha (Homo sapiens), P48426; PI5P4Kalpha enzyme, ADP-Glo luminescence, 60 min; stronger effect = lower value; max response, %; actives 1.2% (n = 330,000); AID 652105, 2013; active = max response of -50% or lower; inconclusive = between -30% and -50%; inactive = -30% or higher; also: value at the top dose of about 77 µM; % is scaled to controls: 0 for no effect and ±100 for the full control effect
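Luminescence from ADP-Glo served as readout of PI5P4Kalpha activity in a qHTS format. Reaction: enzyme, substrate, compound, ATP at 5 microM final, 60 min at RT.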
PI4K2A block – qHTS for small molecular inhibitors of PI4K2A; actives 0.13% (n = 420,000); AID 1346378, 2018; purified PI4K2A, ADP-Glo luminescence, 1 h; stronger effect = lower value; activity change, negative = inhibition, % at 76.9 µM; in the data active = activity change below about -50%; inconclusive = mostly about -30% to -49%;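 also: -100% = wells without enzyme as full effect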
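Compounds are screened against recombinant PI4K2A using PI as substrate and ATP, the latter dispensed at 300 microM. Reactions run one hour at ambient temperature before ADP-Glo detection; full inhibition defined by wells lacking enzyme.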
Pol eta inh-1 – qHTS for Inhibitors of Polymerase Eta. DNA polymerase eta (Homo sapiens), Q9Y253. recombinant Pol eta, fluorescent DNA replication assay. Potency, µM (highest dose often 114 µM), for inactives: at the top dose activity change, negative = inhibition, most hits filed as inhibitors. actives 1.2% (n = 390,000); also: potency is read from the fitted curve at half-maximal effect; % is scaled to controls: 0 for no effect and ±100 for the full control effect
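Pol eta (10 nM) was preincubated with compounds for 15 min at room temperature, after which fluorescent replication substrate (50 nM final) was added to start the reaction. Fluorescence was read kinetically at 0 and 10 min.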
Pol kappa inh – qHTS for Inhibitors of Polymerase Kappa | purified Pol kappa, fluorescent DNA synthesis assay, 10 min | actives 0.53% (n = 400,000) | Potency, µM (top dose mostly 107 µM), without a hit: at the top dose activity, negative = inhibition, most hits filed as inhibitors; also: potency is read from the fitted curve at half-maximal effect; % is scaled to controls: 0 for no effect and ±100 for the full control effect
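Activity was followed as the change in fluorescence between reads at 0 and 10 min after starting the reaction with 50 nM substrate. Beforehand, 10 nM polymerase had been preincubated with compound for 15 min at room temperature.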
POLI inh – qHTS for Inhibitors of Polymerase Iota; Pol iota fluorescent replication assay, 10 min; Potency, µM (top dose mostly 115 µM), without a hit: top-dose activity, negative = inhibition, most hits filed as inhibitors; actives 1% (n = 390,000); AID 588590, 2011; also: potency is read from the fitted curve at half-maximal effect
Target sequence (Q9UNA4 whole entry, looked up): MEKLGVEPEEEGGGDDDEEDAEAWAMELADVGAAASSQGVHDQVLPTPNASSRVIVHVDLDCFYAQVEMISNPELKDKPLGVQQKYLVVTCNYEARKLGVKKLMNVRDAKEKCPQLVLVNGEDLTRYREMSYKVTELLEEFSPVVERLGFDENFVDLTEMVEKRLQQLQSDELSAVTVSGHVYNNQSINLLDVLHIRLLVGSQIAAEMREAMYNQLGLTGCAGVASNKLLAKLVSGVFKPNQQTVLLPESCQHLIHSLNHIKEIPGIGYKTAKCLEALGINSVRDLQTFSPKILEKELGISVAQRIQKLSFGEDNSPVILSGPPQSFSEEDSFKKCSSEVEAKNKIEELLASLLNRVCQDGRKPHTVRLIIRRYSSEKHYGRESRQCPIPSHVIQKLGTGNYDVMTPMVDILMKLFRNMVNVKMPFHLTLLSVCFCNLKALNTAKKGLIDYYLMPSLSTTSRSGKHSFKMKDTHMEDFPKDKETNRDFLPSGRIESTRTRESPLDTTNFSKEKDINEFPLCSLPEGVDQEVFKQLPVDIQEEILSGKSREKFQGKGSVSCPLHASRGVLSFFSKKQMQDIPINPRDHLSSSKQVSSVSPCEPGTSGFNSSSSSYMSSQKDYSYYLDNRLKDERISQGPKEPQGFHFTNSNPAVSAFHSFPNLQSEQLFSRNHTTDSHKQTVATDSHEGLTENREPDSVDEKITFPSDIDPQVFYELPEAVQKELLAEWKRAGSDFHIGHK
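Fluorescent replication assay read twice, at 0 min and 10 min after adding 50 nM (final) substrate. Enzyme (10 nM) and compounds were first incubated 15 min at room temperature; enzyme-free buffer wells were negative controls.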
Pol beta inh-1 – qHTS Assay for Inhibitors of DNA Polymerase Beta. Pol beta primer extension/strand displacement, fluorescence kinetic. Potency, µM (top dose mostly 114 µM), without a hit: top-dose activity change, negative = inhibition, hits mostly inhibitors. actives 1.3% (n = 340,000). AID 485314, 2010; also: potency is read from the fitted curve at half-maximal effect; % is scaled to controls: 0 for no effect and ±100 for the full control effect
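Kinetic readout of DNA synthesis with strand displacement by Pol beta. Compound and 10 nM enzyme sit 15 min at room temperature; 50 nM substrate starts the reaction, read immediately and at 10 min.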
Pol beta inh-2 – Inhibitors of DNA Polymerase Beta: Hit validation | AID 540280, 2011 | actives 87% (n = 250) | Potency, µM, actives largely listed as inhibitors | shares compounds with Pol beta inh-1 | Pol beta primer extension/strand displacement, fluorescence kinetic; calls by dose curve; also: potency is read from the fitted curve at half-maximal effect
Klenow inh – Inhibitors of DNA Polymerase Beta: Hit Validation in Klenow Fragment Assay | 250 tested, under 10 active | AID 540300, 2011 | Klenow exo- polymerase counter-screen, fluorescent DNA substrate | shares compounds with Pol beta inh-1 | activity change, negative = inhibition, % at 57.1 µM
HIV RT counter – Inhibitors of DNA Polymerase Beta: Hit Validation in HIV-RT Assay | 250 tested, under 10 active | shares compounds with Pol beta inh-1 | activity % (negative = inhibition, positive = activation), % at 57.1 µM | HIV-1 RT polymerase activity, counter-screen
POLB inh gel – Inhibitors of DNA Polymerase Beta: Hit Validation in Radiolabeled Extension Assay; shares compounds with Pol beta inh-1; radiolabeled primer extension gel assay, phosphorimager; inhibition, % at 10 µM; actives 91% (n = 110);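 active = inhibition at 10 µM of 30% or more; inconclusive = no clear call, values can overlap the other calls; inactive = inhibition at 10 µM under 30%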
Pol iota confirm – qHTS for Inhibitors of Polymerase Iota: Confirmatory Assay for Cherry-picked Compounds | shares compounds with Pol kappa inh | Pol iota primer extension, TAMRA/BHQ fluorescence | Potency, µM, most hits filed as inhibitors | actives 77% (n = 1,500) | AID 720496, 2013; also: potency is read from the fitted curve at half-maximal effect
Pol eta inh-2 – qHTS for Inhibitors of Polymerase Eta: Confirmatory Assay for Cherry-picked Compounds. shares compounds with Pol eta inh-1. Pol eta primer extension, TAMRA/BHQ fluorescence, 10 min. Potency, µM, usual class: inhibitors. actives 64% (n = 2,600); also: potency is read from the fitted curve at half-maximal effect
ADP-Glo interf – qHTS for Inhibitors of PI5P4K: ADP-Glo counter assay | shares compounds with PI5P4K alpha inh | ADP-Glo detection counter-screen, luciferase luminescence, no enzyme | Potency, µM (titrated, usually from 76.9 µM), without a hit: top-dose activity change, negative = inhibition, actives largely listed as inhibitors | 1,100 tested, under 10 active
Numbers without * were called inactive; [ ] = dose if it differs, or a comment. Unless noted, calls follow the shape of the dose curve; as a rule, active = well fitted curve in the direction sought with a large enough effect; inconclusive = small, poorly fitted or top-dose-only effect, or another doubt; inactive = no such curve, though single readings can be large; an effect the other way counts as inactive or inconclusive.

What do the screens show for `CCCc1cc(=O)oc2cc(C)c(CN3CCCC3)c(O)c12`?
PI5P4K alpha inh: -81*; PI4K2A block: inconclusive; Pol eta inh-1: 22µM*; Pol kappa inh: 20µM*; POLI inh: 5µM*; Pol beta inh-1: 6.3µM*; Pol beta inh-2: 25*; Klenow inh: -25; HIV RT counter: 23; POLB inh gel: 5; Pol eta inh-2: 67*; ADP-Glo interf: -10%

Results for O=C(Cc1cccs1)Nc1nnc(SCc2cccc3ccccc23)s1 ?
PI5P4K alpha inh: -53*; PI4K2A block: -9; Pol eta inh-1: inconclusive; Pol kappa inh: 50µM*; POLI inh: 22µM*; Pol beta inh-1: 8.9µM*; Pol beta inh-2: 28*; Klenow inh: -18; HIV RT counter: 24; POLB inh gel: 71*; ADP-Glo interf: -1%

How did COc1ccc(NC(=O)CN(C)C(=O)c2cccc(-n3cccc3)c2)cc1 do in these assays?
PI5P4K alpha inh: -62*; PI4K2A block: -15; Pol eta inh-1: 11µM*; Pol kappa inh: 45µM*; POLI inh: 13µM*; Pol iota confirm: 30*; Pol eta inh-2: 67*; ADP-Glo interf: -3%

How did COc1cc(-c2cnc3c(NC=O)cc(-c4ccccc4)cn23)cc(OC)c1OC do in these assays?
PI5P4K alpha inh: -16; PI4K2A block: -4

Results for C=CCCC1(CCC)C(=O)/C(=C(\O)c2ccccc2)C(=O)C(CCC)=C1OC (stereo not drawn) ?
PI4K2A block: -3

What do the screens show for `O=C(NCCc1ccc(Cl)cc1Cl)c1ccc2nc[nH]c2c1`?
PI5P4K alpha inh: 3; PI4K2A block: 3; Pol eta inh-1: -16%; Pol kappa inh: -2%; POLI inh: 3%; Pol beta inh-1: 34%

Results for O=c1c2c3c(sc2[nH]c(=S)n1Cc1ccco1)CCC3 ?
PI5P4K alpha inh: -59*; PI4K2A block: -11; Pol eta inh-1: 20µM*; Pol kappa inh: inconclusive; POLI inh: 18µM*; Pol beta inh-1: 8.9µM*; Pol beta inh-2: 16*; Klenow inh: -12; HIV RT counter: -3; Pol iota confirm: 42*; Pol eta inh-2: 43*; ADP-Glo interf: -8%

Results for CCCN(C(=O)c1cc2c(s1)CCC2)c1c(N)n(Cc2ccccc2)c(=O)[nH]c1=O ?
PI5P4K alpha inh: -66*; PI4K2A block: -6; Pol eta inh-1: 25µM*; Pol kappa inh: inconclusive; POLI inh: inconclusive; Pol beta inh-1: 10µM*; Pol beta inh-2: 22*; Klenow inh: -13; HIV RT counter: -9; POLB inh gel: 91*; Pol iota confirm: inconclusive; Pol eta inh-2: 76*; ADP-Glo interf: 2%

Results for Cc1nnc(SCC(=O)NC(=O)NCc2ccco2)s1 ?
PI5P4K alpha inh: 7; PI4K2A block: -1; Pol eta inh-1: -1%; Pol kappa inh: -8%; POLI inh: -4%; Pol beta inh-1: -12%

What do the screens show for `Nc1nc(N)c2nc(-c3ccccc3)c(N)nc2n1`?
PI5P4K alpha inh: inconclusive; PI4K2A block: -5; Pol eta inh-1: -10%; Pol kappa inh: 0%[60.1 µM]; POLI inh: 8%; Pol beta inh-1: -22%

How did O=C(NCCc1nc2ccccc2n1Cc1c(F)cccc1Cl)c1ccco1 do in these assays?
PI4K2A block: -1; Pol eta inh-1: -10%; Pol kappa inh: 0%; POLI inh: 22%; Pol beta inh-1: -8%

What do the screens show for `Cc1sc(NC(=O)c2sc3nc4c(C)cccc4cc3c2N)c(C#N)c1C`?
PI5P4K alpha inh: -63*; PI4K2A block: -1; Pol eta inh-1: 2.8µM*; Pol kappa inh: -27%; POLI inh: inconclusive; Pol beta inh-1: 5µM*; Pol beta inh-2: 8.9*; Klenow inh: -30; HIV RT counter: 2; ADP-Glo interf: -6%

How did CN(C)c1ccc(-c2ccc3c(=O)c4ccccc4n(C)c3c2)cn1 do in these assays?
PI5P4K alpha inh: inconclusive; PI4K2A block: -10; Pol eta inh-1: 20µM*; Pol kappa inh: -6%; POLI inh: inconclusive; Pol beta inh-1: inconclusive; Pol iota confirm: inconclusive; Pol eta inh-2: inconclusive
